According to PubChem BioAssay AID1347056 (Sanford-Burnham Center for Chemical Genomics, 2019):
Among all 360,000 compounds or so, about 3,600 (1%) were called active.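 How the source made its calls: active means compounds whose plate-normalised and pattern-corrected inhibition of the luciferase reporter signal at the single screening dose is 50% or more; inactive means the rest.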 Only a selection was taken, and actives are over-represented in it overall.

Assay: TROY pathway blockers in reporter cells – Q293 LMP1-TROYcd cells, NF-kB luciferase, uHTS, primary screen (AID 1347056)
Settings: 4 h, at 10 µM, hits give high values

Structure (SMILES)	inhibition
O=C(COC(=O)c1ccccn1)NNC(=O)c1ccc([N+](=O)[O-])cc1	-4.92% (inactive)
CN(C)C(=O)c1ccc2c(c1)C1C3CCC(C3)C1C(c1ccccc1)N2 (stereo unspecified)	-1.11% (inactive)
CC(=O)Nc1cccc(C(=O)OCC(=O)NCc2cc(C)c(O)c(C)c2)c1	-29% (inactive)
CCOc1ccc(NC(=O)CCS(=O)(=O)c2ccc3c(c2)CCCN3C(=O)CC)cc1	21.6% (inactive)
CCC1Nc2ncnc(N3CCN(c4ccccc4)CC3)c2N(Cc2ccc(Cl)cc2)C1=O (stereo unspecified)	18.3% (inactive)
CCCNC(=O)c1c(Cl)cnn1-c1ccc(C)cc1	-51.1% (inactive)
CC(=O)Nc1nc2c(s1)C(=O)NCC(C)(C)C2	16.5% (inactive)
COc1ccc(NC(=O)CSCc2ccc([N+](=O)[O-])cc2)cc1OC	-16.9% (inactive)
O=C(NCCCN1CCN(Cc2ccccc2)CC1)C1CCN(S(=O)(=O)N2CCCC2)CC1	-13% (inactive)
O=C(NCCc1ccccn1)c1cc(-c2ccc(Cl)cc2)nc2ccccc12	15.8% (inactive)
O=C(/C=C/c1ccc(Cl)c([N+](=O)[O-])c1)c1cccnc1	64.6% (active)
CC(=O)c1c(C)[nH]c(C(=O)OCC(=O)Nc2c(C)cccc2C)c1C	14.6% (inactive)
OC1CCCN(c2ncnc3c2nnn3Cc2c(F)cccc2Cl)C1 (stereo unspecified)	-10.3% (inactive)
CC(=O)c1ccc(N2CCN(S(=O)(=O)c3ccc4c(c3)CC(=O)N4C)CC2)cc1	-27.6% (inactive)
CCOc1cc(/C=C(/C#N)c2ccc(Cl)cc2)cc(Cl)c1OCC(=O)O	70.8% (active)
COc1ccc2c(c1)C=CC1(O2)N(CCO)c2ccccc2C1(C)C (stereo unspecified)	74.4% (active)
Cc1cccc(-c2nnc(SCC(=O)O)n2Cc2ccccc2)c1	-6.32% (inactive)
O=C(/C=C/c1ccc(Cl)c([N+](=O)[O-])c1)c1ccc(O)cc1	55.6% (active)
O=C(Cc1coc2ccc3ccccc3c12)NCc1cccs1	-38.6% (inactive)
CC1=CC(=NNS(=O)(=O)c2ccc([N+](=O)[O-])cc2)CC(C)(C)C1	-0.66% (inactive)
O=C(NCCN1CCOCC1)c1ccc(/C=C2\Sc3ccccc3N(Cc3ccc(F)cc3)C2=O)cc1	51% (active)
O=C1c2ccccc2C(=O)N1CCC(c1ccccc1)c1ccco1 (stereo unspecified)	-65.2% (inactive)
c1ccc(-c2cc3c(NCC4COc5ccccc5O4)ncnc3s2)cc1 (stereo unspecified)	59.3% (active)
O=c1c2ccccc2c(-c2ccc(F)cc2)nn1-c1ccc(C(F)(F)F)cc1	-12.3% (inactive)

Structure (SMILES)	inhibition
COc1ccc(-c2cc3c(c4c2ccn4C)C2CCC3C2)cn1 (stereo unspecified)	8.35% (inactive)
CC[C@H]1CN2CCc3cc(OC)c(OC)cc3[C@@H]2C[C@@H]1C[C@H]1NCCc2cc(OC)c(OC)cc21	86% (active)
Cc1cccc(-c2nc3ccc(C(=O)NCCN4CCN(C)CC4)cc3nc2-c2cccc(C)c2)c1	-28% (inactive)
COCCn1c(C)cc(C(=O)COC(=O)CNC(=O)c2ccco2)c1C	-1.63% (inactive)
CC(NCC(=O)Nc1cc(Cl)cc(Cl)c1)c1ccccc1 (stereo unspecified)	17.5% (inactive)
CCN(CC)C(=O)c1sc2nc(-c3ccccc3)ccc2c1N	69.8% (active)
C/C(=N\N(C)C)c1ccc(OCCOc2ccc([N+](=O)[O-])cc2)cc1	-19.4% (inactive)
CC1CN(C(=O)c2ccccc2NS(=O)(=O)c2cccc([N+](=O)[O-])c2)CC(C)O1 (stereo unspecified)	8.71% (inactive)
COC(=O)Cn1c(=NC(=O)c2cc(OC)c(OC)c(OC)c2)sc2cc(OC)ccc21	3.88% (inactive)
CN(C(=O)COc1ncnc2c1cnn2-c1ccccc1)C1CCCCC1	11.5% (inactive)
COc1ccc(-c2c(C)cc3oc(=O)cc(-c4ccccc4)c3c2C)cc1OC	1.76% (inactive)
Cc1ccsc1C(=O)OCC(=O)NCCc1ccccc1	-56.3% (inactive)
CC(NS(=O)(=O)c1ccc(Cl)cc1)C(=O)Nc1ccc2c(c1)OCCO2 (stereo unspecified)	2.15% (inactive)
COc1ccc(C(=NN)c2ccc(OC)cc2)cc1	-42.8% (inactive)
COc1ccccc1CN(C)c1nnnn1-c1ccccc1	7.2% (inactive)
CC(=O)N1N=C(c2ccncc2)OC1(Cc1ccccc1)Cc1ccccc1	5.47% (inactive)
Cc1ccc2nc(-c3ccc(Br)cc3)cn2c1	71.4% (active)
CCn1c(SCc2cccc(C(=O)O)c2)nnc1-c1ccc(Cl)cc1	6.17% (inactive)
Cc1cc(S(=O)(=O)NC2CCCCC2)ccc1OCC(=O)NCc1cccnc1	-5.71% (inactive)
N#Cc1c(NC(=O)CCCN2C(=O)c3ccccc3C2=O)oc(-c2ccccc2)c1-c1ccccc1	-11.3% (inactive)
O=C(Nc1ccc(N2CCOCC2)nc1)c1c(F)cccc1F	-14.2% (inactive)
COc1ccc(C(CNC(=O)c2ccc(OCc3cscn3)cc2)N2CCCC2)cc1 (stereo unspecified)	0.55% (inactive)
COC(=O)[C@]1(C)N[C@H](CN(C)C(=O)c2ccc(C(C)(C)C)cc2)[C@@H]2C(=O)N(C)C(=O)[C@@H]21	-13.4% (inactive)
COc1ccccc1/C=C/CN1CCC(CO)(Cc2ccccc2)CC1	-1.26% (inactive)

Structure (SMILES)	inhibition
CC(C)c1ccc(NS(=O)(=O)c2cn(C)c(=O)n(C)c2=O)cc1	-2.58% (inactive)
CCOC(=O)C1(C)CCCN(C(=O)c2ccc(F)c(Cl)c2)C1 (stereo unspecified)	2.88% (inactive)
Cc1ccc(C2=NN(C(=O)COc3ncnc4ccccc34)C(c3ccco3)C2)cc1 (stereo unspecified)	3.07% (inactive)
O=C(O)CN1c2cccc3cccc(c23)S1(=O)=O	18% (inactive)
O=C(O)c1cc(S(=O)(=O)N(Cc2ccccc2)c2cccc(C(F)(F)F)c2)ccc1Cl	3% (inactive)
COc1ccc(-c2c(C)cc3oc(=O)cc(-c4ccccc4)c3c2C)cc1C=O	50.3% (active)
O=C1CSC(=S)N1c1ccc(O)cc1	50.1% (active)
CCOC(=O)c1c(C)[nH]c2c1-c1ccccc1C(=O)C2=O	63.1% (active)
C=CCN1CCN(C(=O)CCCc2ccccc2)CC1	73.6% (active)
COCCN(Cc1cc2cc3c(cc2nc1Cl)OCO3)C(=O)c1cccc(C)c1	19.8% (inactive)
CN(CC(=O)Nc1ccc(Cl)c(C(F)(F)F)c1)C(=O)CCC(=O)c1ccccc1	29.4% (inactive)
COc1cccc(NC(=O)c2ccc3c(SCC(=O)O)c4c(nc3c2)CCCC4)c1	-30.4% (inactive)
Cc1cc(Br)cn2c(Cc3ccccc3C(F)(F)F)c(C3CCCCC3)nc12	15.5% (inactive)
Cc1cc(C)c(NC(=O)CN2CCOCCOCCOCCOCC2)c(C)c1	3.84% (inactive)
COc1ccc(Cl)cc1S(=O)(=O)Nc1cccc(C(=O)O)c1	1.76% (inactive)
Cn1c(=O)c2cc(S(=O)(=O)NCCC(=O)Nc3ccc(F)cc3F)ccc2n(C)c1=O	-2.05% (inactive)
COc1ccc(OC)c(CCNC(=O)CCn2ccc3cc(S(=O)(=O)N4CCCC4)ccc32)c1	-2.42% (inactive)
Cc1nnc(OCC(=O)NCCC2=CCCCC2)c2ccccc12	-8.28% (inactive)
CCN1CCCC1CNC(=O)c1cc2cc(OC)c(OC)cc2[nH]1 (stereo unspecified)	-3.54% (inactive)
O=C(NCc1cccs1)c1cc(-c2ccccn2)nc2ccc(Br)cc12	-12.5% (inactive)
COc1ccc(NC(=O)CCNC(=O)Cn2cnc3sc4c(c3c2=O)CCCC4)cc1OC	11.8% (inactive)
COc1cccc(-c2nnc(NC(=O)c3ccc(S(=O)(=O)N(CC(C)C)CC(C)C)cc3)o2)c1	12.8% (inactive)
CCN(CCCNC(=O)CCn1c(=O)[nH]c2ccsc2c1=O)c1ccccc1	0.42% (inactive)
